Results on 18 compounds are retold here after PubChem BioAssay (Tox21).

Records with an inconclusive call do not appear. A number with no mark means an inactive call. The source made the active and inactive calls. Calls follow the shape of the dose curve; as a rule, active = well fitted cell-killing curve with a large enough effect in the repeat runs; inconclusive = weak or mixed curves, or effect the other way; inactive = flat fitted curve, though single readings scatter.

Experiment [1] in a line: cAMP Responsive Elements (CRE) small molecule antagonists, cell-based qHTS assay: qHTS cell viability counter screen (AID 2060913). Also: nearly all actives have a fitted effect of over 40% in size. To be noted: CRE-bla HEK293T viability, CellTiter-Glo luminescence, 5 h; series mostly up to 92.4 µM. In outline:
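Viability of NKH477-stimulated (0.25 uM final) CRE-bla HEK293T cells is measured by CellTiter-Glo luminescence following 3 hrs compound exposure at 37 C.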

Experiment [2] in a line: cAMP Responsive Elements (CRE) small molecule agonists, cell-based qHTS assay: qHTS cell viability counter screen (AID 2060914). Also: nearly all actives have a fitted effect of over 50% in size. To be noted: CRE-bla HEK293T viability, CellTiter-Glo luminescence, 5 h; series mostly up to 92.4 µM. In a few lines: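 Cytotoxicity counter screen multiplexed with the CRE-bla reporter assay in HEK 293T cells: 3 h compound exposure at 37 °C, followed by CellTiter-Glo luminescence measured in the same wells.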
% is scaled to controls: 0 for no effect and ±100 for the full control effect; potency is read from the fitted curve at half-maximal effect.

`NC(N)=Nc1nc(CSCC/C(N)=N/S(N)(=O)=O)cs1`: the Potency result in experiment [1] and in experiment [2] was “inactive” throughout.

Turning to `NCC[C@H](O)C(=O)N[C@@H]1C[C@H](N)[C@@H](O[C@H]2O[C@H](CN)[C@@H](O)[C@H](O)[C@H]2O)[C@H](O)[C@H]1O[C@H]1O[C@H](CO)[C@@H](O)[C@H](N)[C@H]1O`, the viability change, negative = cytotoxic in experiment [1] is 0.2% [at 0.349 µM]. The activity change, negative = cytotoxicity in experiment [2] was -8.14% [at 0.349 µM].

As for `COc1ccc(Br)c(C)c1`, the Potency entry in experiment [1] and in experiment [2] was “inactive” in each case.

In the case of `O=c1[nH]cc(F)c(=O)[nH]1`, the Potency result in experiment [1] and in experiment [2] was “inactive” each time.

Turning to `CCc1cc(SCc2sc(-c3ccc(C(F)(F)F)cc3)nc2CN2CCN(c3ccc(OC)cc3)CC2)ccc1OCC(=O)O`, the Potency in experiment [1] is 54.5 µM (active); in experiment [2], 61.1 µM (active).

For the compound `CC(C)c1cccc(C(C)C)c1NC(=O)NS(=O)(=O)c1cc(C(C)(C)O)co1`, the Potency result in experiment [1] and in experiment [2] was “inactive” throughout.

As to `COc1c(C)c2c(c(O)c1C/C=C(\C)CCC(=O)O)C(=O)OC2`, the Potency result in experiment [1] and in experiment [2] was “inactive” each time.

Regarding `OCCN(CCO)c1nc(N2CCCCC2)c2nc(N(CCO)CCO)nc(N3CCCCC3)c2n1`, the Potency result in experiment [1] and in experiment [2] was “inactive” in each case.

For `O=C(O)C(c1ccc(Cl)cc1)c1ccc(Cl)cc1`, the Potency entry in experiment [1] and in experiment [2] was “inactive” throughout.

`CC(=O)Oc1ccc(C2(c3ccc(OC(C)=O)cc3)C(=O)Nc3ccccc32)cc1`: the Potency result in experiment [1] and in experiment [2] was “inactive” in each case.

As to `CN1CC(=O)N2[C@H](c3ccc4c(c3)OCO4)c3[nH]c4ccccc4c3C[C@@H]2C1=O`, the Potency entry in experiment [1] and in experiment [2] was “inactive” throughout.

For `O=C(c1ccccc1)c1ccc2n1CCC2C(=O)O` (stereo unspecified), the Potency entry in experiment [1] and in experiment [2] was “inactive” each time.

For `O=C=NC1CCC(CC2CCC(N=C=O)CC2)CC1` (stereo unspecified), the Potency entry in experiment [1] and in experiment [2] was “inactive” throughout.

On to `CCOC(=O)CC#N`, for which the Potency result in experiment [1] and in experiment [2] was “inactive” in each case.

`Cc1ccc(C)o1`: the Potency entry in experiment [1] and in experiment [2] was “inactive” throughout.

As to `Nc1ccc(S(=O)(=O)c2ccc(N)cc2)cc1`, the Potency result in experiment [1] and in experiment [2] was “inactive” in each case.

Take `COc1ccc2nc(N)sc2c1`: the Potency result in experiment [1] and in experiment [2] was “inactive” throughout.

Take `O=C(c1ccccc1)C1(O)CCCCC1`: the Potency result in experiment [1] and in experiment [2] was “inactive” each time.
